Screens deposited in PubChem BioAssay by National Center for Advancing Translational Sciences (NCATS).
The sample as a whole holds a higher share of hits than the screen did.
KDM5B inh – Primary screen for KDM5B Histone Demethylases FDH-coupled qHTS; actives 2.6% (n = 220,000); KDM5B demethylase, FDH-coupled NADH fluorescence (FDH is formaldehyde dehydrogenase); Potency, µM (series often up to 57.7 µM), actives largely listed as inhibitors; Lysine-specific demethylase 5B (Homo sapiens), Q9UGL1; active means well fitted inhibition curve with a large enough effect; further: 0% is about no effect; nearly all actives have a fitted effect of over 70% in size
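Coupled FDH/NAD⁺ fluorescence readout. KDM5BΔAP 200 nM final; compound titration, 10 min RT preincubation; substrate mix 12.5 µM H3K4me3, 25 µM 2-OG, 50 µM Fe(II), 100 µM ascorbate, 0.25 mM NAD⁺, 0.25 U/mL FDH; ΔRFU over 30 min.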
Numbers without * were called inactive. Potency means the concentration at half of the fitted maximal effect.

Screening CCN(CC)CCCNC(=O)NC12CC3CC(CC(C3)C1)C2 returned KDM5B inh inactive.
For COc1cccc(CNC(=O)c2cc3n(n2)CC(c2ccc4c(c2)OCO4)OC3)c1 (centres undefined) the results were KDM5B inh inactive.
Screening COc1cccc(-c2ncc3c(n2)OCCN(c2cccc(C(F)(F)F)c2)C3=O)c1 returned KDM5B inh inactive.
For CC(=O)Oc1c(-c2ccc(NC(=O)c3ccco3)cc2)c(C2CC2)nn1-c1cccc(C)c1 the results were KDM5B inh 32µM*.
Screening CN1CCN(c2ccc(-c3cc4c(ccn4C)c(C(=O)NCC4CCC(=O)N4)n3)cc2)CC1 (centres undefined) returned KDM5B inh inactive.
`Cc1ccc(N2CC(c3nc4ccccc4n3C)CC2=O)cc1` (centres undefined) gave KDM5B inh inactive.
Screening O=C(c1cccs1)N1CC(Oc2cccc(-c3nc(-c4ccccc4)no3)c2)C1 returned KDM5B inh inactive.
Screening O=C(NCCc1ccccn1)c1nc(-c2ccccc2)cc2[nH]ccc12 returned KDM5B inh inactive.
O=C(Nc1ccc(-c2nc3ccccc3o2)cc1)C(F)(F)F was read as KDM5B inh inactive.
For O=C(NCc1nc2ccccc2[nH]1)c1cc(-c2cccs2)nc2ccccc12 the results were KDM5B inh inactive.
`CC(C)CCn1cnc2c1c(=O)n(CC(=O)Nc1ccc(F)c(F)c1)c(=O)n2Cc1ccccc1` gave KDM5B inh inactive.
COc1ccc(OC)c(NC(=O)C2CC(=O)N(c3n[nH]c4cccc(F)c34)C2)c1 (centres undefined) was read as KDM5B inh 32µM*.
`COc1ccc(C)cc1S(=O)(=O)N1CCN(c2ccc(C)cc2C)CC1` gave KDM5B inh inactive.
For O=C(Cc1cccc2cccnc12)NCCc1ccccc1 the results were KDM5B inh inactive.
Screening COc1ccc(-c2cc(C(=O)O)c3cc(C)cc(C)c3n2)c(OC)c1 returned KDM5B inh inactive.
Screening CCOC(=O)C1CCN(C(c2ccccc2)c2sc3nc(-c4ccco4)nn3c2O)CC1 (centres undefined) returned KDM5B inh inactive.
For CCN1CCCC1CNC(=O)CC(C)(C)C (centres undefined) the results were KDM5B inh inactive.
`COc1ccccc1-c1nc(C(=O)N2CCOCC2)n2ccncc12` gave KDM5B inh 100µM*.
For CC#CCn1cc2c3c(cccc31)[C@H](CC(C)C)N[C@H](C(=O)NCCC)C2 the results were KDM5B inh inactive.
`COc1ccc(N2Cc3c(ncnc3N3CCOCC3)N(C)CC2=O)cc1` gave KDM5B inh inactive.
Cc1noc(C)c1S(=O)(=O)N1CCc2n[nH]c(=O)n2CC1 was read as KDM5B inh inactive.
CSc1nnc(-c2ccccc2NC(=O)c2cccc(S(=O)(=O)N3CCCCCC3)c2)o1 was read as KDM5B inh inactive.
For CCCc1noc(-c2ccn3c(CNC(=O)C(C)Oc4ccccc4)nnc3c2)n1 (centres undefined) the results were KDM5B inh 25µM*.
`CC(=O)c1ccc(C(=O)N(Cc2cccs2)Cc2cccs2)s1` gave KDM5B inh inactive.
For O=C(CCNC(=O)NCc1nc2c(cnn2-c2ccccc2)c(=O)[nH]1)NCc1ccccc1 the results were KDM5B inh inactive.
For COc1ccc(N2C(=O)CSC23CCN(C(=O)Nc2ccccc2)CC3)cc1 the results were KDM5B inh inactive.
For Cc1onc(-c2ccc(F)cc2F)c1C(=O)NCc1cccs1 the results were KDM5B inh inactive.
For O=C(Cn1ccc2ccc(Cl)cc21)NCc1ccccc1 the results were KDM5B inh inactive.
Screening O=C(CCc1c[nH]c2ccccc12)N1CCN(C(=O)c2ccco2)CC1 returned KDM5B inh inactive.
CCCc1cc(=O)oc2cc(OS(=O)(=O)c3ccc(F)cc3Cl)ccc12 was read as KDM5B inh inactive.
For CN1CC(=O)N(C2CCCNC2)Cc2c(NCCOc3ccccc3)ncnc21 (centres undefined) the results were KDM5B inh 45µM*.
`CC(c1ccccc1Cl)n1cnc2c1c(=O)n(C)c(=O)n2C` (centres undefined) gave KDM5B inh inactive.
CCC(CNc1ccc2nnnn2n1)N1CCCC1 (centres undefined) was read as KDM5B inh inactive.
CCN(CC)CCNC(=O)c1ccc2c(c1)n(Cc1cccc(F)c1)c(=O)c1ccnn12 was read as KDM5B inh 28µM*.
Screening O=C1NCCCCCCN(Cc2ccc(F)c(F)c2)[C@H]2CCC[C@@H]12 returned KDM5B inh 13µM*.
`CCN(C(=O)CC1COc2ccc(C(=O)N3CCOCC3)cc2N1C)C(C)C` (centres undefined) gave KDM5B inh inactive.
`CC(=O)Nc1ccc(CN2CCn3c(nnc3C3CCNCC3)C2)cc1` gave KDM5B inh 13µM*.
For COc1ccc(C(=O)NC(=O)CSc2ccccc2Cl)cc1 the results were KDM5B inh inactive.
For CSc1ccc(NC(=O)c2ccc3c(c2)NC(=O)CCS3)cc1 the results were KDM5B inh inactive.
For CC(C)n1nc(C(=O)NCc2ccc3c(c2)OCO3)c2ccccc2c1=O the results were KDM5B inh inactive.
`Cc1ccc(C(=O)N2[C@@H]3CC[C@H]2CC(NC(=O)c2ccncc2)C3)cc1F` (some centres undefined) gave KDM5B inh inactive.
`O=C(N[C@H]1CCN2C(=O)c3cc(-c4cccs4)ccc3NC(=O)[C@H]12)C1CCCC1` gave KDM5B inh 40µM*.
Screening c1cncc(-c2nc(Oc3cccc4ccccc34)c3ccccc3n2)c1 returned KDM5B inh inactive.
Screening COc1ccc(S(=O)(=O)N2CCc3nn(CC4CC4)c(=O)n3CC2)cc1Cl returned KDM5B inh inactive.
`Cc1noc(C)c1-c1cc2c(cc(C)n2CCN(C)C)c(-c2cccnc2)n1` gave KDM5B inh 32µM*.
For COc1ccc(OC)c([S+](=O)([O-])c2nnn3c2nc(N2CCOCC2)c2ccccc23)c1 the results were KDM5B inh inactive.
`COc1ccc(N2CCCCS2(=O)=O)cc1S(=O)(=O)NCc1ccncc1` gave KDM5B inh inactive.
For CN1CC(=O)N(C2CCCNCC2)Cc2c(NCC(C)(C)C)ncnc21 (centres undefined) the results were KDM5B inh inactive.
`CCCNC(=O)NC1CCc2nn(CC3CC3)c(=O)n2CC1` (centres undefined) gave KDM5B inh inactive.
For O=C(NCCc1ccc(C(F)(F)F)cc1)c1cccc2ncccc12 the results were KDM5B inh inactive.
Cn1cc(-c2cnc(Nc3ccc(F)cc3)c3c2CCO3)cn1 was read as KDM5B inh 6.3µM*.
`Oc1cccc(-c2cc(-c3ccncc3)c3cncn3c2)c1` gave KDM5B inh inactive.
For O=C(N[C@H]1CCN2C(=O)c3cc(-c4cccs4)ccc3NC(=O)[C@H]12)c1cccc(F)c1 the results were KDM5B inh 28µM*.
`CC1=C(C(=O)c2ccc(Cl)cc2)C(c2ccccc2)NC(=O)N1` (centres undefined) gave KDM5B inh inactive.
`COc1ccccc1-c1cc(C(=O)N2CCCC2)nn2cccc12` gave KDM5B inh inactive.
For Cc1ccc2oc(C(=O)Nc3cccnc3)cc(=O)c2c1 the results were KDM5B inh inactive.
`COC[C@@H]1CN(Cc2cccc(C#N)c2)C[C@H]1c1ccccn1` gave KDM5B inh inactive.
